This is a sample that favours compounds with a hit; in the whole collection about 3.3% have one here.
TbPYK inhibitor = inhibitors of Trypanosoma brucei pyruvate kinase; Potency, µM (highest dose often 76.8 µM), for the others: at the top dose activity, negative = inhibition, hits mostly inhibitors; 0.12% of 410,000 active; TbPYK enzyme, Kinase-Glo Plus ATP luminescence, 45 min; Q57TT1; active means well fitted curve in the direction sought with a large enough effect; inconclusive means small, poorly fitted or top-dose-only effect, or another doubt; inactive means no such curve, though single readings can be large; an effect the other way counts as inactive or inconclusive; further: potency means the concentration at half of the fitted maximal effect; on the % scale 0 is the no-effect control and ±100 the full control effect; nearly all actives have a fitted effect of over 50% in size
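Quantitative HTS: titrated library compounds versus trypanosomal pyruvate kinase in TEA buffer (pH 7.2) containing KCl, MgCl2, BSA and Tween-20. Reactions were initiated with ADP, 130 uM final. Kinase-Glo Plus luminescence was read after 45 min at RT.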
RE007 growth inh = less growth of the S. pombe RE007 Vpr strain. Potency, µM (series often up to 92.2 µM), without a hit: at the highest dose activity change, negative = less growth, most hits filed as inhibitors. 0.21% of 360,000 active. S. pombe RE007 Vpr strain, BacTiter-Glo ATP luminescence, 24 h; active means well fitted falling curve with a large enough effect; inconclusive means small, poorly fitted or top-dose-only effect; inactive means no such curve, though single readings can be large or run the other way; further: potency means the concentration at half of the fitted maximal effect; on the % scale 0 is the no-effect control and ±100 the full control effect; nearly all actives have a fitted effect of over 50% in size
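Fission yeast strain RE007, carrying one chromosomally integrated HIV-1 vpr copy, was seeded at OD 0.01 in PMG+AL medium with 23 nL pinned compound. After 24 h at 30 °C and 99% humidity, viability was read by BacTiter-Glo luminescence.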
Sm TGR inh = inhibitors of Schistosoma mansoni thioredoxin glutathione reductase; Potency, µM (highest dose often 114 µM), without a hit: at the top dose activity change, negative = inhibition, hits mostly inhibitors; purified TGR, DTNB reduction, TNB absorbance 405 nm; Q962Y6; 3% of 360,000 active; active means well fitted curve in the direction sought with a large enough effect; inconclusive means small, poorly fitted or top-dose-only effect, or another doubt; inactive means no such curve, though single readings can be large; an effect the other way counts as inactive or inconclusive; further: potency means the concentration at half of the fitted maximal effect; on the % scale 0 is the no-effect control and ±100 the full control effect; nearly all actives have a fitted effect of over 60% in size
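First, TGR (20 nM dispensed) and NADPH were mixed with compound. Second, a 15 min room-temperature incubation followed. Third, further NADPH and then DTNB were added to start the reaction. Finally, TNB absorbance was monitored kinetically.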
NS1 inh = inhibitors of influenza NS1 protein function. Potency, µM (highest dose often 46.1 µM), without a hit: top-dose activity, positive = more growth. 0.4% of 270,000 active; further: potency means the concentration at half of the fitted maximal effect; actives are rising curves; nearly all actives have a fitted effect of over 50% in size
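Read-out: OD600 growth recovery of NS1-expressing budding yeast. Cells grown overnight at 30C in -URA glucose medium, washed, resuspended and diluted 1:100 in 2% galactose assay medium, pH 6.0. Same strain lacking NS1 served as positive control.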
SARS PLP yeast = SARS-CoV PLP inhibition in yeast; S. cerevisiae expressing SARS-CoV PLpro, growth rescue; Potency, µM (doses to about 32.9 µM), without a hit: at the highest dose activity, positive = growth rescue, most hits filed as activators; 0.19% of 330,000 active; AID 485353; further: potency means the concentration at half of the fitted maximal effect; 0% is about no effect; nearly all actives have a fitted effect of over 55% in size
LmPK inhibitor = blocks Leishmania mexicana pyruvate kinase activity; Potency, µM (doses to about 57.5 µM), without a hit: at the top dose activity change, negative = inhibition, actives largely listed as inhibitors; 0.37% of 290,000 active; Q27686; AID 1721; purified LmPK, Kinase-Glo ATP luminescence, 1 h; active means well fitted curve in the direction sought with a large enough effect; inconclusive means small, poorly fitted or top-dose-only effect, or another doubt; inactive means no such curve, though single readings can be large; an effect the other way counts as inactive or inconclusive; further: potency means the concentration at half of the fitted maximal effect; on the % scale 0 is the no-effect control and ±100 the full control effect
Target sequence (Q27686 whole entry, looked up): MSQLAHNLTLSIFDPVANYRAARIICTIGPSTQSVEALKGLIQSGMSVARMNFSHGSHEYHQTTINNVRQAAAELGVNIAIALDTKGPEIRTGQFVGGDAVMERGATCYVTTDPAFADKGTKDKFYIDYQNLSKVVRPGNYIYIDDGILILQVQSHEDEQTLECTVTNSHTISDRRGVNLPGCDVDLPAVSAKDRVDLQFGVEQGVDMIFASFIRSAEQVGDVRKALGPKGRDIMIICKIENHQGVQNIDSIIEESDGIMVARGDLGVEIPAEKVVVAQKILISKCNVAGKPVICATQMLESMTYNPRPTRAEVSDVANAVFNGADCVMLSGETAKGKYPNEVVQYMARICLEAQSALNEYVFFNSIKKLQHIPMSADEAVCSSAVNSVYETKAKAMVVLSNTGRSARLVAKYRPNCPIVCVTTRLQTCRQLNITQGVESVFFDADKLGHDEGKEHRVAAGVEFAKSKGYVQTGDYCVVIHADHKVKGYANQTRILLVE
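Kinase-Glo luminescence read after 1 h RT reaction of 0.1 nM LmPK with 0.5 mM PEP and 0.1 mM ADP. Activity scaled between uninhibited and enzyme-free controls.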
NS1 inh valid = influenza NS1 function inhibition validation | AID 492980 | 1,400 tested, under 10 active | influenza NS1 function cell assay, 15-point titration | shares compounds with NS1 inh | activity change, negative = inhibition, % at 32.9 µM; further: 0% is about no effect
Flu PR8 replic = influenza NS1 inhibitors: inhibition of influenza A/PR/8/34 replication; 30% of 95 active; shares compounds with NS1 inh; MDCK infected influenza A/PR/8/34, virus titer TCID50; stronger effect = lower value; AID 504647; virus titer (log TCID50), log10 TCID50 at 5 µM; call rule not given here
The depositor's hits bear a star; ? = inconclusive; nt = no result given; [ ] = remark or other dose. Unless noted, the call rests on the fitted dose curve.

SMILES	TbPYK inhibitor	RE007 growth inh	Sm TGR inh	NS1 inh	SARS PLP yeast	LmPK inhibitor	NS1 inh valid	others
Clc1ccc(-c2noc3ncnc(NCCc4ccccc4)c23)cc1	-8%	nt	-5%	nt	nt	nt	nt
O=C(Nc1ccc(Oc2ccc(NC(=O)c3ccco3)c(NC(=O)c3ccco3)c2)cc1)c1ccco1	-8%	1%	-21%	8.9µM*	-2%	1%	12	Flu PR8 replic=7.7
Cc1ccc(-c2nc(S(=O)(=O)c3ccc(C)cc3)c(N3CCN(c4ccccc4)CC3)o2)cc1	-3%	nt	2%	nt	nt	nt	nt
Cc1ccc(-c2onc(C)c2C)cc1S(=O)(=O)NCc1ccco1	-13%	nt	3%	nt	nt	nt	nt
CCSC1=N/C(=C\c2cccnc2)C(=O)N1c1ccccc1	2%	-20%	4%	-31%	8%	1%	nt
Cc1ccccc1-c1nc2scc(CCNC(=O)c3ccco3)n2n1	0%	nt	-7%	nt	nt	nt	nt
COc1ccc(C2CC(c3ccccc3)=NN2C(=O)COC(=O)c2cc(S(=O)(=O)N3CCOCC3)ccc2Cl)cc1 (configuration not stated)	-1%	-20%	-2%	10µM*	-13%	2%	2
Cc1ccc(-c2csc(NC(=O)c3cccc([N+](=O)[O-])c3)n2)cc1	-1%	5%	10%	5µM*	7%	1%	1
COc1ccc(CN2CCN(C(=O)CCC(=O)Nc3nnc(CC(C)C)s3)CC2)cc1F	-3%	13%	-25%	2.2µM*	15%	-3%	?
COc1ccc(/C=C(/NC(=O)c2ccccc2)C(=O)N2CCOCC2)cc1OC	-5%	10%	1%	?	0%	5%	3
CC(C)(CN1CCCC1)NS(=O)(=O)c1ccc(Cl)cc1	0%	-5%	2%	?	-1%	-2%	-1
Cc1nc(-c2cccc(F)c2)sc1CCNC(=O)C(=O)Nc1ccc2c(c1)OCO2	2%	nt	-4%	nt	nt	nt	nt
Cc1ccc(S(=O)(=O)N2CCN(C(C(=O)Nc3ccc(F)cc3)c3ccccc3)CC2)cc1 (configuration not stated)	-10%	-4%	-3%	?	24%	6%	nt
CC(C)(C)OC(=O)N1CCC(CC2CC(c3cccc(Br)c3)=NO2)(C(=O)NCC2CCCCC2)CC1 (configuration not stated)	3%	-9%	16%	?	1%	-2%	-34
CCn1c(Cc2c(C)[nH]c3ccccc23)nnc1SCC(=O)NCc1ccccc1	-13%	2%	?	-2%	-11%	3%	nt
CCOC(=O)[C@H]1[C@H]2COc3ccc(Br)cc3[C@@H]2N2C(=O)CN(Cc3ccc(Cl)cc3)C(=O)[C@@]12C	-11%	4%	nt	nt	-5%	nt	nt
COc1ccc(CN2CC3CC(C2)c2cccc(=O)n2C3)cc1OC (configuration not stated)	-6%	5%	0%	9%	-6%	0%	nt
O=C(c1cc(Cc2n[nH]c(=O)c3ccccc23)ccc1F)N1CCN(C(=O)C2CC2)CC1	4%	nt	nt	nt	nt	nt	nt
COc1ccc(-c2cc(C(=O)Nc3nc4c(C)cccc4s3)c3ccccc3n2)cc1OC	5%	17%	0%	11µM*	-3%	1%	9
Fc1ccccc1N1CCN(C2CCN(Cc3c[nH]c4ccccc34)CC2)CC1	3%	1%	14%[11.4 µM]	25µM*	9%	6%	-16
CCOc1ccc(NC(=S)NC(=O)/C=C/c2ccc(OC)c(OC)c2)c([N+](=O)[O-])c1	-6%	-1%	10%	4µM*	-1%	-4%	-23
O=C1NC(=O)N(Cc2ccc(F)cc2)C(=O)/C1=C\c1ccoc1	-25%	20%	?	7%	0%	11%	nt
O=C(Nc1ccc(S(=O)(=O)N(Cc2ccccc2)c2ccccc2)cc1)c1ccc([N+](=O)[O-])cc1	4%	nt	5%	nt	nt	nt	nt
Cc1ccc(N(CC(=O)N/N=C/c2ccco2)S(=O)(=O)c2ccccc2)cc1	0%	6%	25µM*	11µM*	1%	0%	-19	Flu PR8 replic=7.7
O=C(NNc1nc(-c2ccccc2)cs1)c1ccco1	-14%	28%	-1%	4µM*	-12%	2%	11
SMILES	TbPYK inhibitor	RE007 growth inh	Sm TGR inh	NS1 inh	SARS PLP yeast	LmPK inhibitor	NS1 inh valid	others
COc1cc(C(=O)NC(=S)Nc2ccc(N3CCCC3)cc2)cc(OC)c1OC	-1%	5%	-19%	13µM*	5%	-2%	3
CCCC(=O)c1ccc2c(c1)OCCO2	0%	-29%	-3%	-1%	9%	2%	nt
CC(=O)N1CCc2ccc(C(=O)CN3CCN(c4cccc(C)c4C)CC3)cc21	nt	nt	?	5%	5%	2%	nt
Cc1ccc(CNC(=O)CS(=O)(=O)Cc2nc(-c3ccccc3C)oc2C)cc1	-1%	nt	2%	nt	nt	nt	nt
O=C(Cn1cnc([N+](=O)[O-])n1)NCc1ccccc1	-4%	15%	3%	3.5µM*	-4%	-3%	3
O=C(c1cc2ccccc2o1)N1CCN(S(=O)(=O)c2cccs2)CC1	-10%	10%	-21%	10µM*	8%	-1%	14
Cc1cc(C)cc(NS(=O)(=O)c2ccc3[nH]cc(C(=O)N4CCc5ccccc54)c(=O)c3c2)c1	4%	8%	-7%	22µM*	-5%	2%	11
O=C1C[C@H]2OCC=C3CN4CC[C@@]5(C(=O)O)[C@H](N1)C2[C@H]3C[C@H]45 (some centres not stated)	nt	nt	nt	1%	nt	nt	nt
COc1ccc(-c2nnc(SC(C(=O)c3c[nH]c4ccccc34)c3ccccc3)n2N)cc1OC (configuration not stated)	-14%	17%	-9%	20µM*	11%	3%	?
COc1ccc(NC(=O)c2cc3ccccc3o2)c(OC)c1	-3%	nt	18%	nt	nt	nt	nt
COc1ccc(N2CCN(CCCNC(=O)c3c(C)nn(-c4ccc(F)cc4)c3-n3cccc3)CC2)cc1	-1%	nt	-5%	nt	nt	nt	nt
O=C(Cn1cnc2scc(-c3ccc(Cl)cc3)c2c1=O)N1CCOCC1	6%	-8%	1%	?	0%	1%	-16
O=C(C1=C[C@@H](c2ccc(Br)cc2)C[C@@H](OCCCCO)O1)N1CCOCC1	0%	6%	?	1%	-2%	10%	nt
Cn1c(SCC(=O)c2ccc3c(c2)Cc2ccccc2-3)nnc1-c1cccc(N)c1	-18%	-19%	1%	?	-28%	-3%	34
CC1(c2ccc3ccccc3c2)NC(=O)N(CC(=O)Nc2cccc(S(=O)(=O)N3CCOCC3)c2)C1=O (configuration not stated)	-2%	14%	-3%	10µM*	-3%	2%	17	Flu PR8 replic=8.3
Cc1ccc(NC(=O)CN2C(=O)S/C(=C\c3cc(C)n(-c4cccc(C(=O)O)c4)c3C)C2=O)cc1	-4%	-16%	-9%	11µM*	1%	2%	7
